A short description of test [1]: qHTS assay to identify small molecule agonists of the peroxisome proliferator-activated receptor delta (PPARd) signaling pathway - cell viability counter screen (AID 743211). Further: nearly all actives have a fitted effect of over 55% in size. In a few lines:
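Viability of GeneBLAzer PPARd UAS-bla HEK293H cells was assessed after 17 h compound incubation at 37C, using CellTiter-Glo reagent added after the reporter read and luminescence recorded 30 min later.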
On the technique in general: qHTS replaces the single test concentration by a dilution series.

The nature of test [2]: qHTS assay to identify small molecule antagonists of the peroxisome proliferator-activated receptor delta (PPARd) signaling pathway - cell viability counter screen (AID 743213). Further: nearly all actives have a fitted effect of over 50% in size. In a few lines:
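In this counter screen, HEK293H cells carrying a UAS-beta-lactamase reporter are co-treated with test compounds and 300 nM L165041 (final) for 17 h at 37 C; cell viability is quantified by CellTiter-Glo luminescence.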

The target in test [3] is Bile acid receptor (Homo sapiens) (UniProt Q96RI1). Kind of test: qHTS assay to identify small molecule antagonists of the farnesoid-X-receptor (FXR) signaling pathway (AID 743217; active means well fitted inhibition curve with a large enough effect in the signal ratio in the repeat runs, not every such curve was filed as active; the % refers to the signal ratio). In a few lines:
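Screen of the Tox21 10K library in quantitative HTS format using FXR-UAS-bla HEK 293T reporter cells. Agonist chenodeoxycholic acid, 50 uM final, added with compounds; 16 h incubation at 37 °C; beta-lactamase FRET fluorescence measured.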

Test [4] can be described thus: qHTS assay to identify small molecule agonists of the farnesoid-X-receptor (FXR) signaling pathway - cell viability counter screen (AID 743218). Further: nearly all actives have a fitted effect of over 45% in size. Summed up:
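Viability of FXR-bla HEK 293T cells is measured by ATP-based CellTiter-Glo luminescence following 16 h compound treatment at 37 C and a prior 2 h room-temperature beta-lactamase substrate step.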

Test [5] has as its target Bile acid receptor (Homo sapiens) (UniProt Q96RI1). As to the kind of experiment: qHTS assay to identify small molecule agonists of the farnesoid-X-receptor (FXR) signaling pathway (AID 743220; active means well fitted activation curve with a large enough effect in the signal ratio in the repeat runs, not every such curve was filed as active; the % refers to the signal ratio). In a few lines: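 FXR-UAS-bla HEK 293T cells carrying a UAS-driven beta-lactamase reporter were plated for 5 h at 37C/5% CO2, then exposed to DMSO-dissolved Tox21 10K compounds for 16 h at 37C. A LiveBLAzer B/G FRET substrate was loaded for 2 h at room temperature before fluorescence reading.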

Test [6] in a line: qHTS assay to identify small molecule antagonists of the farnesoid-X-receptor (FXR) signaling pathway - cell viability counter screen (AID 743221; active means well fitted cell-killing curve with a large enough effect in the repeat runs, not every such curve was filed as active; further: nearly all actives have a fitted effect of over 50% in size). Summed up: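 Quantitative HTS of the Tox21 10K library run in parallel with the beta-lactamase reporter read. HEK 293T cells carrying a UAS-driven bla reporter got compound and 50 uM CDCA (final) for 16 h; ATP-based luminescence followed.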

Test [7] addresses Vitamin D3 receptor (Homo sapiens) (UniProt P11473). Kind of test: qHTS assay to identify small molecule agonists of the vitamin D receptor (VDR) signaling pathway (AID 743222; calls by dose curve). In a few lines:
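Fluorescence from cleaved LiveBLAzer B/G FRET substrate served as readout. VDR-bla cells had been treated 16 h at 37C with test compounds in DMSO, following a 4 h settling period, and substrate was loaded for 2 h at RT.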

For test [8] the target is unchanged. As to the kind of experiment: qHTS assay to identify small molecule antagonists of the vitamin D receptor (VDR) signaling pathway (AID 743223; active means well fitted inhibition curve with a large enough effect in the signal ratio in the repeat runs, not every such curve was filed as active; the % refers to the signal ratio). In a few lines: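 Fluorescence from LiveBLAzer B/G FRET substrate, read after 2 h at room temperature, reflects beta-lactamase reporter activity in VDR-bla cells treated 16 h at 37C with compounds and agonist 1alpha,25-dihydroxyvitamin D3 (3 nM final).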

The nature of test [9]: qHTS assay to identify small molecule agonists of the vitamin D receptor (VDR) signaling pathway - cell viability counter screen (AID 743224). Further: series mostly up to about 63 µM; nearly all actives have a fitted effect of over 50% in size. In a few lines: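 Compounds were pin-transferred onto VDR-bla cells plated 4 h earlier; following 16 h incubation at 37C, cell viability was quantified by CellTiter-Glo luminescence after 30 min at room temperature.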
Test [10] is described as follows: qHTS assay to identify small molecule antagonists of the vitamin D receptor (VDR) signaling pathway - cell viability counter screen (AID 743225). Further: nearly all actives have a fitted effect of over 50% in size. Summed up: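 Cells (VDR-UAS-bla HEK 293T) are plated, rested 4 h at 37C, dosed with compound and 3 nM final 1-alpha,25-dihydroxy vitamin D3, and incubated 16 h. Viability is taken from CellTiter-Glo luminescence in the reporter wells.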

The nature of test [11]: qHTS assay to identify small molecule agonists of the NFkB signaling pathway (AID 1159509; active means well fitted curve in the direction sought with a large enough effect in the signal ratio in the repeat runs, not every such curve was filed as active; the % refers to the signal ratio; further: series mostly up to about 61 µM). In a few lines:
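Readout: FRET fluorescence, 405 nm excitation, 460/530 nm emission; beta-lactamase expression disrupts FRET. Cells: ME-180 stably carrying NF-kB-driven bla reporter. Compound exposure 5 hr, 37 C, 5% CO2.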

Test [12] can be described thus: qHTS assay to identify small molecule agonists of the NFkB signaling pathway - cell viability counter screen (AID 1159515; calls by dose curve; further: series mostly up to about 61 µM; nearly all actives have a fitted effect of over 55% in size). In a few lines:
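Parallel cytotoxicity counter screen in ME-180 cells carrying an NFkB-response-element beta-lactamase reporter, 2,000 cells/well. Compound exposure lasted 5 hr at 37 C, 5% CO2. Cell viability was quantified by CellTiter-Glo luminescence.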

The nature of test [13]: qHTS assay to identify small molecule agonists of the endoplasmic reticulum stress response signaling pathway (AID 1159516; active means well fitted activation curve with a large enough effect in the signal ratio in the repeat runs, not every such curve was filed as active; the % refers to the signal ratio). In a few lines:
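Using a HeLa line with an ESRE-driven beta-lactamase gene, agonist activity was measured by FRET substrate fluorescence (460 and 530 nm emission) after cells were treated with compounds for 5 hr at 37 C and 5% CO2.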

Test [14] is described as follows: qHTS assay to identify small molecule agonists of the endoplasmic reticulum stress response signaling pathway - cell viability counter screen (AID 1159517; calls by dose curve). In a few lines: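 After overnight attachment, ESRE-bla HeLa cells were treated with Tox21 library compounds for 5 hr. CellTiter-Glo luminescence, read 30 min post-addition at room temperature, reported viability.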

The nature of test [15]: qHTS assay to identify small molecule antagonists of the retinoid-related orphan receptor gamma (ROR-gamma) signaling pathway - cell viability counter screen (AID 1159520). Further: nearly all actives have a fitted effect of over 50% in size. Further: potency means the concentration at half of the fitted maximal effect. Summed up:
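Cytotoxicity was read from cellular ATP (CellTiter-Glo luminescence) after 16 hr at 37 C with 1 uM doxycycline induction. The inducer was added 2 hr after compound transfer to Tet-on ROR gamma CHO cells.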

Test [16] in a line: qHTS assay to identify small molecule agonists of the AP-1 signaling pathway - cell viability counter screen (AID 1159525; calls by dose curve; further: nearly all actives have a fitted effect of over 55% in size; further: potency means the concentration at half of the fitted maximal effect). Summed up: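 Intracellular ATP by Cell Titer Glo luminescence (30 min, RT) in the same ME-180 AP-1-bla wells after the 5 h compound exposure at 37 °C. Normalised to tetra n-octyl ammonium bromide and DMSO controls.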
The nature of test [17]: qHTS assay to identify small molecule agonists of the AP-1 signaling pathway (AID 1159526; calls by dose curve).
In test [18] the target is Peroxisome proliferator-activated receptor delta (Homo sapiens) (UniProt Q03181). As to the kind of experiment: qHTS assay to identify small molecule agonists of the peroxisome proliferator-activated receptor delta (PPARd) signaling pathway (AID 743212; calls by dose curve;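 further: HEK293H cells with PPARd UAS beta-lactamase reporter GeneBLAzer system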). In a few lines: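 Steps: seed PPARd-bla HEK293H cells; incubate 5 h, 37 C, 5% CO2; add compounds in DMSO; incubate, 37 C; add LiveBLAzer B/G FRET substrate; hold 2 h at room temperature; measure fluorescence.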

Test [19] shares this target. Kind of test: qHTS assay to identify small molecule antagonists of the peroxisome proliferator-activated receptor delta (PPARd) signaling pathway (AID 743215; active means well fitted inhibition curve with a large enough effect in the signal ratio in the repeat runs, not every such curve was filed as active; the % refers to the signal ratio;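 further: cells stimulated with agonist L165041 at 300 nM final during compound exposure; series mostly up to about 62 µM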). Summed up:
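Plated HEK293H PPARd-bla cells rested 5 h at 37 C and 5% CO2. Compound, then agonist L165041 at 300 nM final, was added; 17 h at 37 C followed. Substrate loading, 2 h room temperature, fluorescence measured.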

In test [20] the target is Nuclear receptor ROR-gamma (Homo sapiens) (UniProt P51449). As to the kind of experiment: qHTS assay to identify small molecule antagonists of the retinoid-related orphan receptor gamma (ROR-gamma) signaling pathway (AID 1159521; further: nearly all actives have a fitted effect of over 50% in size; further: potency means the concentration at half of the fitted maximal effect). Summed up: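 RORγ antagonism is scored from reduced reporter luminescence in Tet-on CHO cells. Induction used 1 uM final doxycycline hyclate for 16 h at 37 C, following a 2 h compound exposure.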

Results filed as inconclusive are left out. More than one record can exist for a structure, and the calls need not agree. Calls of active or inactive are those of the source. Unless noted, the call rests on the fitted dose curve; in most records, active means well fitted curve in the direction sought with a large enough effect in the repeat runs; inconclusive means weak or mixed curves; inactive means no such curve, though single readings can be large; an effect the other way counts as inactive or inconclusive.

Vitamin D3 receptor (Homo sapiens), sequence (P11473 whole entry, looked up): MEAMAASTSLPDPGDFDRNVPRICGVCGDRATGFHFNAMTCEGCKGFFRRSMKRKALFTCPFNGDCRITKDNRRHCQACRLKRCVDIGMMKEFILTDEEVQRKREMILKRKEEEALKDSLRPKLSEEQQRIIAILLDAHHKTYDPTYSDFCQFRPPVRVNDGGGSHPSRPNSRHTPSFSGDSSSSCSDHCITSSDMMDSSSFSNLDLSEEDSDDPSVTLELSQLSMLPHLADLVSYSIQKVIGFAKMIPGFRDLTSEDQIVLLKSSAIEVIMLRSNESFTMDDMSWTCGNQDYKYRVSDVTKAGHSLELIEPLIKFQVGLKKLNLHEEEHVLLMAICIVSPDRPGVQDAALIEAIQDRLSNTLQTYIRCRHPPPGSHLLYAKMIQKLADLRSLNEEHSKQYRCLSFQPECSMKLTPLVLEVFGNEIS
Bile acid receptor (Homo sapiens), sequence (Q96RI1 whole entry, looked up): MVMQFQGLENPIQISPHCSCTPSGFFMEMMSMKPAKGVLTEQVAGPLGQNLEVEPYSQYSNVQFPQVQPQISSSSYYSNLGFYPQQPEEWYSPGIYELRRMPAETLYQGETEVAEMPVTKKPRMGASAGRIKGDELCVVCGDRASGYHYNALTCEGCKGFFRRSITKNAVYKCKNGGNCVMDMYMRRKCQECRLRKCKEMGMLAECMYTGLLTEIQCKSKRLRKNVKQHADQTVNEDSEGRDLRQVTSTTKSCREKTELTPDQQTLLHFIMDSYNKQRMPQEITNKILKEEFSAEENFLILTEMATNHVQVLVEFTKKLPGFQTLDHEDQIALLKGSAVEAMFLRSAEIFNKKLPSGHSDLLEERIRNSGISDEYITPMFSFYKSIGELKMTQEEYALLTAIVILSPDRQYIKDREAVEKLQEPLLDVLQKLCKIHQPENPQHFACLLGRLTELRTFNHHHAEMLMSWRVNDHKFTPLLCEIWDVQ
Peroxisome proliferator-activated receptor delta (Homo sapiens), sequence (Q03181 whole entry, looked up): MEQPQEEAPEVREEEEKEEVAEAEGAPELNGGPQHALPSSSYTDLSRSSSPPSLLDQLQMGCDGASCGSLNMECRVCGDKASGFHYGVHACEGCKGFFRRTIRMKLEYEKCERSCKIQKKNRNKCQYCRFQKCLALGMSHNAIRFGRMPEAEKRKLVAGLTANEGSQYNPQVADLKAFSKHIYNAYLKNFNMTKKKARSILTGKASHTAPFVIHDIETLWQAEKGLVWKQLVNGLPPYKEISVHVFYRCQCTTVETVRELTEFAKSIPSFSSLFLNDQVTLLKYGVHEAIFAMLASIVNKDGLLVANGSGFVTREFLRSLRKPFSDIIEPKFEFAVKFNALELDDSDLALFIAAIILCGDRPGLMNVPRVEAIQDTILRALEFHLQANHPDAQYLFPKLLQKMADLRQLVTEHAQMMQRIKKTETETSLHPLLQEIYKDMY

Regarding `O=C(c1ccccc1)c1ccccc1`, the molecule was called inactive in test [1], in test [2], in test [4], in [5], in test [6] and in test [7]. The molecule was called inactive in [8], in [9], in test [10], in test [11], in [12] and in test [13]. Also, the outcome in test [14] was inactive. Moreover, the Potency result in test [3], in test [15], in test [16] and in test [17] was “inactive” throughout.
Take `O=C(O)CCCCC(=O)O`: the molecule was called inactive in [1], in [18], in test [2], in test [4], in test [5] and in test [6]. For the same molecule, the call in test [7], in test [8], in test [10], in [11], in [12] and in test [13] was inactive. Further, the outcome in test [14] was inactive. Also, the Potency entry in test [3], in test [15], in test [16] and in test [17] was “inactive” each time.
Consider `Cc1cn([C@H]2C[C@H](N=[N+]=[N-])[C@@H](CO)O2)c(=O)[nH]c1=O`, for which the molecule was classed as inactive in [1], in test [18], in [2], in test [19], in test [4] and in test [5]. Further, the molecule was classed as inactive in test [6], in [7], in test [8], in test [10], in test [11] and in [12]. Moreover, the molecule was classed as inactive in [13] and in [14]. For the same molecule, the Potency entry in test [3], in test [15], in test [20], in test [16] and in test [17] was “inactive” in each case.
For `CCCCOC(=O)CC(CC(=O)OCCCC)(OC(C)=O)C(=O)OCCCC`, the outcome in test [1], in test [18], in [2], in test [19], in [4] and in test [5] was inactive. Further, the call in [6], in test [7], in [8], in test [10], in [11] and in test [12] was inactive. Further, the molecule was called inactive in [13] and in test [14]. Further, the Potency entry in test [3], in test [15], in [20], in [16] and in test [17] was “inactive” throughout.
On to `Cc1ccccc1C(OCCN(C)C)c1ccccc1` (centres undefined), for which the call in [18], in test [2], in [19], in [4], in test [5] and in test [6] was inactive. In addition, the call in test [9], in [10], in [11], in [12], in [13] and in [14] was inactive. In addition, the Potency entry in [3], in [15], in test [20] and in [16] was “inactive” throughout.
For `c1ccc2[nH]ccc2c1`, the call in test [1], in [18], in test [2], in [19], in [4] and in test [6] was inactive. For the same molecule, the result in [7], in test [8], in [9], in test [10], in test [11] and in [12] was inactive. In addition, the result in test [13] and in test [14] was inactive. Moreover, the Potency in test [15] is 2.69 µM (active) and inactive; in [20], 1.35 µM (active) and inactive; in test [16] it was 42.9 µM (active) and inactive. Further, the Potency result in test [17] was “inactive”.
For the molecule `O=C(O)CCC(=O)O`, the call in test [1], in [18], in test [2], in test [19], in test [4] and in [5] was inactive. Also, the call in [6], in [7], in test [8], in [10], in test [11] and in test [12] was inactive. The result in test [13] and in [14] was inactive. Further, the Potency entry in test [3], in test [15], in test [20], in test [16] and in [17] was “inactive” in each case.
Regarding `CCCN(CCC)S(=O)(=O)c1ccc(C(=O)O)cc1`, the outcome in [1], in test [18], in test [2], in test [19], in [4] and in test [5] was inactive. For the same molecule, the result in [6], in [7], in test [8], in test [10], in test [11] and in [12] was inactive. Also, the outcome in test [13] and in [14] was inactive. In addition, the Potency entry in [3], in [15], in [20], in test [16] and in [17] was “inactive” each time.

Source of the values: PubChem BioAssay (Tox21).
